# Among all 3,000 compounds or so, about 45 (2%) showed an effect of 50% or more. What follows is part of a selection rich in strong results, with near analogues and random picks from the rest.
# System: MOLM1 and UCSD/AML1 (averaged)
# Experiment: cell viability relative to DMSO control (POC); higher = less growth inhibition
# Settings: 1 µM; 72 h
# Description: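 Primary viability screen in the 3q26 EVI1-high AML cell lines MOLM1 and UCSD/AML1, compounds at 1 uM for 72 h. ATP CellTiter-Glo read-out given as percent viable over DMSO control (POC), averaged over duplicates. This mapping covers the TimTec NDL-3000 natural derivative library, whose compounds are identified by TimTec catalogue codes (ST...).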
row,SMILES,cell viability [%]
1,Nc1nc2ncc(CNc3ccc(C(=O)N[C@H](CCC(=O)O)C(=O)O)cc3)nc2c(=O)[nH]1,102
2,CCOC(=O)c1c(C)n(-c2ccccc2)c2cc(Br)c(OC)cc12,110
3,COc1ccc(/C=C(\C#N)C(=O)OC(C)C)c(OC)c1OC,106
4,N#CC1=C(N)Oc2[nH]c(=O)[nH]c(=O)c2C1c1ccccc1F (stereo not drawn),94.3
5,Cc1cccc(NC(=O)CSc2nc3c(=O)[nH]cnc3n2C)c1C,95.1
6,COc1cc(N(C(C)=O)C2OC(COC(C)=O)C(OC(C)=O)C(OC(C)=O)C2OC(C)=O)c(OC)c2c(C)cc(C)nc12 (stereo not drawn),98.5
7,COc1ccc(-c2cc(C(F)(F)F)nc(SC3CC(O)C4OCC3O4)n2)cc1OC (stereo not drawn),98.4
8,CC(C)c1ccc(/C=C/C(=O)N2CCC3(O)CCCCC3C2c2ccc(F)cc2)cc1 (stereo not drawn),77.9
9,O=C(N/N=C\c1cc(Br)cc(Br)c1OC(=O)c1cccc(F)c1)c1ccc2c(c1)OCO2,64.1
10,Cc1cc(C)c(NC(=O)Cn2c(=O)cc(C(=O)N3CCCCC3)c3ccccc32)c(C)c1,99.4
11,CC(=O)/C=C(\C)NC(C)C(=O)O (stereo not drawn),102
12,Cc1ccc2c(CN3CCN(Cc4ccc(Br)cc4F)CC3)cc(=O)oc2c1,100
13,CCCCCOc1ccc(C2=NOC(=O)/C2=C\c2cc(Cl)ccc2O)cc1,92.3
14,NC(=O)CC1CCCCN1 (stereo not drawn),126
15,Cc1ccc(C(=O)N2N=C(c3c(-c4ccccc4)c4cc(Br)ccc4[nH]c3=O)CC2c2ccccc2)cc1 (stereo not drawn),100
16,CCOC(=O)c1ccc2[nH]c(=O)c(C)c(O)c2c1,108
17,COc1ccc2c(=O)c(O)c(-c3ccccc3)oc2c1,62.7
18,CN(C)c1ccc2cc3ccc(=[N+](C)C)cc-3oc2c1,3.15
19,O=c1cc(C(Cl)(Cl)Cl)oc2ccccc12,4.98
20,O=C(/C=C/c1ccc(O)cc1)c1ccc(O)cc1O,102
21,O=C(O)/C=C/c1c(Cl)cccc1Cl,94.6
22,Cc1cc2c(c(O)c1-c1c(C)cc3c(c1O)/C(=C/Nc1c(C)n(C)n(-c4ccccc4)c1=O)C(=O)C(O)=C3C(C)C)/C(=C/Nc1c(C)n(C)n(-c3ccccc3)c1=O)C(=O)C(O)=C2C(C)C,84.6

row,SMILES,cell viability [%]
1,Cn1c(SCc2ccc(Cl)cc2)nc2c(=O)[nH]cnc21,90
2,O=C(Nc1c(C(=O)Nc2ccccc2)c2ccccc2n(Cc2ccc(F)cc2)c1=O)c1ccccc1,94.1
3,COCCN1C(=O)/C(=C\c2cc(OC)c(OC)c(OC)c2)C(C(=O)OC)=C1C,101
4,COc1ccc(-c2cc(=O)c3ccccc3o2)c(OC)c1,113
5,COc1ccc(C2c3[nH]c4ccccc4c3CCN2CC(=O)Nc2ccc(C)cc2)cc1 (stereo not drawn),87.2
6,Cn1c(=O)c2c(nc3n2CC(C24CC5CC(CC(C5)C2)C4)=NN3CCO)n(C)c1=O,106
7,COC(=O)C1=C(C)NC(SC)=C(C#N)C1c1cc(OC)c(OC)c(OC)c1 (stereo not drawn),18.3
8,CCOC(=O)CCc1ccc2c(c1)NC(=O)CC2,91.8
9,O=C(/C=C/c1ccc(NC(=O)c2cc(NC(=O)C(c3ccccc3)c3ccccc3)cc(NC(=O)C(c3ccccc3)c3ccccc3)c2)cc1)c1ccccc1,94.6
10,O=c1cc(C(Cl)(Cl)Cl)oc2ccc(Cl)cc12,7.16
11,Cc1ccc(C)c(NC(=O)CN2CCN(Cc3cc(=O)oc4cc(C)ccc34)CC2)c1,98.3
12,Cc1cc(C)c(NC(=O)Cn2c(=O)cc(C(=O)N3CCc4ccccc4C3)c3ccccc32)c(C)c1,100
13,CCOC(=O)CSc1nc2c(c(=O)[nH]c(=O)n2C)n1Cc1cccc(C)c1,100
14,CCOc1ccc(-c2nc(CSc3nc4c(=O)[nH]cnc4n3C)c(C)o2)cc1OC,118
15,COCCOC(=O)c1c(C)n(CCOC23CC4CC(CC(C4)C2)C3)c2c1cc(O)c1ccccc12,81.2
16,O=C1CC(n2c(=O)oc3ccccc32)C2COC1O2 (stereo not drawn),14.7
17,CCOC(=O)c1ccc2[nH]c(-c3ccccc3)cc(=O)c2c1,7.45
18,O=c1cc(-c2ccccc2Br)oc2ccc(Cl)cc12,110
19,COc1ccc(C(NS(=O)(=O)c2ccc(C)cc2)c2nccc3cc(OC)c(OC)cc23)cc1OC (stereo not drawn),98.4
20,COc1cc(C(=O)Nc2ccc(C(F)(F)F)cc2)cc(OC)c1OC,93.8
21,O=C(O)/C=C/c1ccc(Cl)c(Cl)c1,97.8
22,N#CC1=C(N)Oc2cc(O)ccc2C1c1ccccc1F (stereo not drawn),13.8

row,SMILES,cell viability [%]
1,COc1ccc(/C=C/C(=O)Oc2ccc(C(C)C)cc2)c(OC)c1,101
2,Cc1ccc(OCCSc2ncnc3nc[nH]c23)cc1,92.7
3,O=C(Cn1c(=O)cc(C(=O)N2CCCCC2)c2ccccc21)Nc1ccc(F)cc1,89.9
4,COC(=O)c1ccc(NC(=O)c2cc(OC)c(OC)c(OC)c2)cc1,23.1
5,COc1ccc(OC)c(NC(=O)c2cc(OC)c(OC)c(OC)c2)c1,85.9
6,COc1ccccc1CNC(=O)c1cc(OC)c(OC)c(OC)c1,100
7,CC1(C(=O)O)CCC2(C)CCC3(C)C(=CC(=O)C4C5(C)CCC(OC6OC(C(=O)O)C(O)C(O)C6OC6OC(C(=O)O)C(O)C(O)C6O)CC5CCC43C)C2C1.CC1(C(=O)O)CCC2(C)CCC3(C)C(=CC(=O)C4C5(C)CCC(OC6OC(C(=O)O)C(O)C(O)C6OC6OC(C(=O)O)C(O)C(O)C6O)CC5CCC43C)C2C1.CC1(C(=O)O)CCC2(C)CCC3(C)C(=CC(=O)C4C5(C)CCC(OC6OC(C(=O)O)C(O)C(O)C6OC6OC(C(=O)O)C(O)C(O)C6O)CC5CCC43C)C2C1.[Fe] (stereo not drawn),91.5
8,COc1ncnc2nc[nH]c12,100
9,COc1cc(C(=O)CCNc2ccc(F)cc2)cc(OC)c1OC,78.3
10,CCOC(=O)N1CCc2[nH]c3ccc(C)cc3c2C1,42.4
11,CCOc1ccccc1C(=O)NCCc1c(C)[nH]c2ccccc12,105
12,CCc1cccc(C)c1NC(=O)CN1CCN(Cc2cc(=O)oc3cc(C)ccc23)CC1,95.4
13,Cc1ccc(NC(=O)CN2C(=O)S/C(=C/c3cc4c(cc3Cl)OCO4)C2=O)cc1,92
14,COC(=O)c1ccc2c(c1)C(=O)/C(=C/c1ccc(O)c(OC)c1)O2,84.6
15,COc1ccc(/C=C2\Oc3ccc(Br)cc3C2=O)cc1,97.7
16,COc1ccc(/C=C/C(=O)c2ccccc2)cc1COc1ccc(Cl)cc1,106
17,CC(Cl)COC(=O)/C=C/c1ccc([N+](=O)[O-])cc1 (stereo not drawn),108
18,COc1ccc(NC(=O)CSc2nc3c(=O)[nH]cnc3n2-c2ccc(C)cc2)c(OC)c1,102
19,Cn1c(=O)c2ccccc2n(CC(=O)N2CCc3ccccc3C2)c1=O,107
20,CCCCc1ccc(NC(=O)c2cc(OC)c(OC)c(OC)c2)cc1,49.6
21,N#CC1=C(N)Oc2cc(O)ccc2C1c1cccc([N+](=O)[O-])c1 (stereo not drawn),101
22,O=c1ccoc2ccccc12,93.1

row,SMILES,cell viability [%]
1,O=C(O)/C=C/c1ccc([N+](=O)[O-])cc1,109
2,COc1cc(C(=O)N2c3ccccc3C(C)=CC2(C)C)cc(OC)c1OC,29.3
3,COc1cc(/C=N/NC(=O)CCC(=O)Nc2ccccc2C)cc(OC)c1OC,91.6
4,COc1ccc(C2c3[nH]c4ccccc4c3CCN2C(=O)/C=C/c2cc(OC)c(OC)c(OC)c2)cc1 (stereo not drawn),32.6
5,COc1cc(C(=O)N2CCN(C(=O)c3cccc(Cl)c3)CC2)cc(OC)c1OC,102
6,COc1ccc(OC)c2c(C)cc(SCC(=O)c3ccc4c(c3)OCCO4)nc12,101
7,O=C(CSc1nc2ccccc2c(=O)[nH]1)NCc1ccccc1Cl,107
8,COc1ccc2c(=O)cc(C(Cl)(Cl)Cl)oc2c1,5.13
9,COc1cc(C(=O)Nc2ccccc2NC(=O)c2cc(OC)c(OC)c(OC)c2)cc(OC)c1OC,95.9
10,COc1ccc(/C=C2\CCc3ccccc3C2=O)cc1,94
11,Cc1ccccc1-c1cc(=O)c2cc(Br)ccc2o1,106
12,N#CC1=C(N)Oc2cc(O)ccc2C1c1cccc(C(F)(F)F)c1 (stereo not drawn),22.1
13,O=C(N/N=C/c1cc(N=Nc2cccc(C(F)(F)F)c2)ccc1O)c1ccc2c(c1)OCO2,21.3
14,Cc1[nH]c2ccc(Br)cc2c1CCNC(=O)c1cccs1,100
15,COC(=O)C1=C(C)NC(SCC(=O)c2ccc3c(c2)OCO3)=C(C#N)C1c1cccs1 (stereo not drawn),95.7
16,Cc1[nH]c2ccccc2c1CCNC(=O)c1ccc(=O)[nH]c1,96.3
17,COc1cc(C(=O)NCC(C)NC(=O)c2cc(OC)c(OC)c(OC)c2)cc(OC)c1OC (stereo not drawn),99.3
18,COC(=O)c1c(C)n(CCOc2ccc(F)cc2)c2ccc(O)cc12,96.9
19,CCc1ccc(-c2cc(-c3cc(OC)c(OC)c(OC)c3)[nH]c(=O)c2C#N)cc1,96.9
20,COc1ccc(C(=O)/C=C/c2ccccc2)c(O)c1,101
21,CC1(C)C2CCC1(CS(=O)(=O)Nc1ccncc1)C(=O)C2 (stereo not drawn),106
22,Cc1ccc(/C=C2\Oc3cc(O)ccc3C2=O)cc1,98.7

row,SMILES,cell viability [%]
1,O=c1cc(-c2ccc(Br)cc2)oc2ccc(Cl)cc12,96
2,COc1ccc(C(=O)N2CCCc3cccc(OC)c32)cc1OC,90.1
3,Cc1cc2c(C(C)C)c(O)c(O)c(C=NCCN3CCN(C)CC3)c2c(O)c1-c1c(C)cc2c(C(C)C)c(O)c(O)c(C=NCCN3CCN(C)CC3)c2c1O,98.8
4,COc1ccc(/C=C/C(=O)N2CCc3c([nH]c4ccccc34)C2c2ccc(OC)cc2)cc1 (stereo not drawn),90.2
5,O=C(/C=C/c1ccc2c(c1)OCO2)c1ccc2c(c1)OCCO2,104
6,COc1cc(C(=O)N2CCN(c3cccc(C)c3C)CC2)cc(OC)c1OC,12.5
7,COc1ccc(C(=O)/C=C2\C(=O)Nc3ccccc32)cc1OC,52.3
8,CCCCCCOC(=O)c1ccccc1NC(=O)c1c(O)c2ccccc2[nH]c1=O,97.5
9,CCOC(=O)c1c(CC(C#N)(c2ccccc2)c2ccccc2)n(C)c2cc(Br)c(OC)cc12,17.7
10,C=CCN(C(=O)CSc1nc2c(=O)[nH]cnc2n1-c1ccccc1)c1ccccc1,98
11,CCOC(=O)c1ccc2[nH]c(=O)c(Cc3ccccc3)c(O)c2c1,97.9
12,O=C(CSc1nc2c(=O)[nH]cnc2n1-c1ccccc1)NC1CCCC1,91.7
13,COc1ccc2c(c1)c(CC(=O)NCCSc1ccccc1)c(C)n2C(=O)c1ccc(Cl)cc1,98.5
14,O=C(OCC1CCCN2CCCCC12)c1ccccc1O (stereo not drawn),96.9
15,COc1ccc(Nc2nc(N)c(C(=O)c3ccc(OC)c(OC)c3)s2)cc1,15.4
16,O=c1[nH]c(=O)n(C2CC(O)C(CO)O2)cc1C(F)(F)F (stereo not drawn),29.6
17,Cc1ccc2c(O)c([N+](=O)[O-])c(=O)oc2c1,103
18,COc1ccc2[nH]cc(CCNC(=O)c3nn(-c4ccccc4)nc3C)c2c1,107
19,O=C1C[C@H](n2nc(-c3ccccc3Br)oc2=S)[C@H]2CO[C@@H]1O2,55.5
20,O=C(/C=C/c1ccccc1)c1ccc(O)cc1,2.68

# From the supplement of paper PMC11150407
